Bioassay records: PubChem BioAssay, National Center for Advancing Translational Sciences (NCATS)
A selection: hits, their analogues and other compounds. The true share with any hit is near 19%.
TDP1 cell noCPT – qHTS for Inhibitors of human tyrosyl-DNA phosphodiesterase 1 (TDP1): qHTS in cells in absence of CPT; Potency, µM (top dose mostly 46.2 µM), without a hit: at the top dose activity change, negative = growth inhibition, hits mostly inhibitors; AID 686978, 2013; DT40 Tdp1-/- hTDP1 cells, no CPT, ATP luminescence, 48 h; 420,000 compounds, 15% hits; note: potency is the fitted concentration of half-maximal effect; nearly all actives have a fitted effect of over 55% in size
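Cells were dispensed at 400 per well, compounds added by pin tool, plates incubated ≥48 hr at 37 °C, then CellTiter-Glo added for 30 min at room temperature before luminescence reading. Line: DT40 Tdp1-/- complemented with hTDP1; camptothecin omitted.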
TDP1 cell CPT – qHTS for Inhibitors of human tyrosyl-DNA phosphodiesterase 1 (TDP1): qHTS in cells in presence of CPT; chicken DT40 Tdp1-/-;hTDP1 cells + 20 nM CPT, ATP luminescence, 48 h; Potency, µM (series often up to 46.2 µM), inactives show at the highest dose activity change, negative = growth inhibition, usual class: inhibitors; 420,000 compounds, 12% hits; note: potency is the fitted concentration of half-maximal effect; nearly all actives have a fitted effect of over 55% in size
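Chicken DT40 Tdp1-/- cells complemented with human TDP1, 400 cells/well, exposed to compounds plus 20 nM camptothecin for at least 48 h at 37 C; viability read as ATP content by CellTiter-Glo luminescence.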
HT1080 IDH1KD tx – qHTS for induction of synthetic lethality in tumor cells producing 2HG: qHTS for the HT-1080-IDH1KD cell line | Potency, µM (titrated, usually from 46.1 µM), for the others: top-dose activity, negative = toxicity, actives largely listed as cytotoxic | AID 686971, 2013 | 360,000 compounds, 2% hits | HT-1080 IDH1 knockdown viability, ATP luminescence, 48 h;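 note: potency is the fitted concentration of half-maximal effect; 0% = DMSO wells and -100% = cell-free medium wells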
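In this qHTS, HT-1080 cells depleted of IDH1 are exposed for 48 h at 37 °C to compound titrations. Toxicity is scored from CellTiter-Glo luminescence, with DMSO as full viability and medium alone as none.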
ELG1 DNA repair – qHTS screen for small molecules that inhibit ELG1-dependent DNA repair in human embryonic kidney (HEK293T) cells expressing luciferase-tagged ELG1. HEK293T ELG1-luciferase reporter, luminescence, 16 h; DNA damage induced by 5-fluorouridine. Potency, µM (series often up to 46.1 µM), for the others: top-dose activity change, negative = inhibition, most hits filed as inhibitors. 330,000 compounds, 2.3% hits. AID 504467, 2011; note: potency is the fitted concentration of half-maximal effect; nearly all actives have a fitted effect of over 55% in size
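Cells (2,000 per well) received 5-fluorouridine plus test compound or DMSO and were incubated 16 hr at 37 °C, 5% CO2. Luciferase activity was read by luminescence 30 min after ONE-Glo addition; signal suppression marked inhibition of damage-induced ELG1 function.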
IL1B secr inh – qHTS for Inhibitors of Inflammasome Signaling: IL-1-beta AlphaLISA Primary Screen | THP-1 LPS/ATP IL-1B secretion, AlphaLISA, 16 h; active compounds read low | activity change, % at 57.5 µM | AID 743279, 2014 | 360,000 compounds, 4.7% hits; in the data active = activity change below about -50%; inconclusive = mostly about -30% to -49%
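Secreted IL-1B measured by AlphaLISA bead assay after 16 h compound exposure of THP-1 cells; compounds (final up to 57.5 uM) added 1 h before LPS (250 ng/mL) and ATP (1.25 mM) stimulation; lower signal means less secretion.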
HT1080-NT tox – qHTS for induction of synthetic lethality in tumor cells producing 2HG: qHTS for the HT-1080-NT fibrosarcoma cell line. HT-1080-NT fibrosarcoma viability, CellTiter-Glo ATP luminescence, 48 h. Potency, µM (titrated, usually from 46.1 µM), for the others: at the highest dose activity, negative = less viability, actives largely listed as cytotoxic. 360,000 compounds, 1.6% hits. AID 686970, 2013;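 note: NT is the 2HG producing partner of a matched IDH1 knockdown line; potency is the fitted concentration of half-maximal effect; 0% = DMSO-treated cells and -100% = media-only wells without cells; nearly all actives have a fitted effect of over 55% in size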
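750 cells/well, RPMI + 5% FBS; 2 h settle, compound pin-transfer, 48 h at 37 degrees C. CellTiter-Glo 10 min RT, luminescence. Normalized to DMSO and media-only wells.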
The depositor's hits bear a star; i = inactive; ? = inconclusive; / = no result given; [ ] = dose if it differs, or a comment. Unless noted, calls come from the whole dose curve; as a rule, active = well fitted curve in the direction sought with a large enough effect; inconclusive = small, poorly fitted or top-dose-only effect, or another doubt; inactive = no such curve, though single readings can be large; an effect the other way counts as inactive or inconclusive. Unless noted, % is set by controls: 0 for no effect and ±100 for the full control effect.

SMILES	TDP1 cell noCPT	TDP1 cell CPT	HT1080 IDH1KD tx	ELG1 DNA repair	IL1B secr inh	HT1080-NT tox
Cc1cccc(NC(=O)c2ccc3c(c2)CCN3S(=O)(=O)c2ccccc2)c1C	-27.9%	-28.4%	/	/	/	/
O=C(Nc1cccc(C(F)(F)F)c1)C1CCCN(S(=O)(=O)c2cnc[nH]2)C1 (stereo unspecified)	-29.7%	-24.4%	-8.8%	-13.5%	15.4	-7.4%
C[C@@H]1CCCCO[C@@H](CN(C)Cc2ccc3c(c2)OCO3)[C@@H](C)CN([C@H](C)CO)C(=O)c2cc(NS(=O)(=O)c3ccccc3)ccc2O1	10.3µM*	18.4µM*	?	/	-29.8	?
CN1CCC[C@H]1CCNC(=O)c1c(-c2ccsc2)sc2ccccc12	1.0%	-2.3%	-21.3%	0.3%	-20.8	-19.6%
CCn1c2ccccc2c2cc(/C=N/NC(=O)c3ccncc3)ccc21	?	?	?	?	0.0	-21.3%
COC(=O)c1c(NC(=S)NN2CCN(C)CC2)sc2c1CCC(C)C2 (stereo unspecified)	?	?	16.4µM*	13.2%	-69.4*	18.4µM*
CCOc1ccc(N(C)C(=O)C2CCN(S(=O)(=O)c3c(C)noc3/C=C/c3ccc(C)cc3)CC2)cc1	5.8µM*	4.11µM*	/	/	/	/
CCOc1ccccc1C(=O)N(Cc1cccs1)c1ccc(Cl)cc1	10.3µM*	16.4µM*	/	/	/	/
COc1ccc(-c2cc3nc(C)cc(N4CC(C)CC(C)C4)n3n2)cc1 (stereo unspecified)	18.4µM*	?	-1.6%[9.24 µM]	?	-11.5	15.8%
COC(=O)c1cc(=O)n(Cc2ccc(F)cc2)c(=Nc2ccccc2)s1	?	?	-17.3%	?	?	-24.0%
COc1cccc(-n2nnnc2SCC(=O)Nc2ccc3c(c2)OCCO3)c1	-28.7%	-23.9%	?	-1.0%	20.6	14.1µM*
COc1ccc2c(c1)c1ncnc(N3CCN(Cc4ccc5c(c4)OCO5)CC3)c1n2C	/	/	/	16.4µM*	/	/
CC(C)C(NC(=O)OCc1ccccc1)C(=O)N1CCOCCOCCOCC1 (stereo unspecified)	?	-23.4%	20.3%	-10.7%	9.0	19.9%
Cc1ccc(NC(=O)C(=O)NCC2CCCN2S(=O)(=O)c2cccs2)c(C)c1 (stereo unspecified)	?	18.4µM*	-10.6%	-13.6%	-10.2	-1.6%
CCCCCCSc1ccc(-c2nc3ccc(C)cn3c2NC2CCCCC2)cc1	18.4µM*	16.4µM*	1.5%	4.4%	-19.9	0.8%
CC(C)N1CCC1(C)C(=O)Nc1cccc(C#N)c1 (stereo unspecified)	0.4%	-1.0%	?	/	33.6	6.4%
CCCc1nc2ccccc2c(C(=O)OCC(=O)NC2CC2)c1CC	?	?	-2.7%	?	3.1	-4.2%
Cn1c(-c2ccc(C#N)cc2)c(C#Cc2ccccc2)c2ccccc21	-27.7%	10.0%	-3.6%	/	5.0	-0.9%
COc1cccc(C(=O)Nc2nnc(SCC(=O)NC3CCCC3)s2)c1	-5.6%	2.3%	-7.5%	?	9.5	-7.9%
CCCN1C(=O)/C(=C/c2ccc(C)o2)SC1=Nc1ccc(OC)cc1	8.2µM*	9.2µM*	?	?	-12.1	?
O=S(=O)(c1cccs1)N1CCCCC1	-11.2%	-15.4%	-5.9%	/	-10.0	-8.8%
Cc1ccccc1Cn1nc(C)c(NC(=O)C2c3ccccc3Oc3ccccc32)c1C	14.6µM*	11.6µM*	6.5%	0.8%	16.6	-1.0%
Cc1cccc(NC(=O)CSc2nc3nc(C)cc(C)n3n2)c1	-16.4%	4.8%	-2.0%	-3.9%	-10.8	8.7%
O=C(NCCc1ccccn1)c1cc2ccccc2o1	4.1%	-20.6%	9.1%	?	54.5	12.5%
Cc1nn(-c2ccccc2)c2sc(C(=O)O)cc12	-5.3%	-19.0%	-4.5%	?	23.2	-16.0%
SMILES	TDP1 cell noCPT	TDP1 cell CPT	HT1080 IDH1KD tx	ELG1 DNA repair	IL1B secr inh	HT1080-NT tox
CC(NC(=O)C12CC3CC(CC(O)(C3)C1)C2)c1ccccc1 (stereo unspecified)	-16.0%	-25.8%	-0.2%	2.0%	9.7	-4.5%
COc1ccccc1C(=O)C1CCCN(C(=O)c2cccnc2SC)C1 (stereo unspecified)	?	?	9.4%	20.0%	38.0	-0.7%
Cc1ccc(C2CC(C(F)(F)F)n3nc(C(=O)Nc4c(C)n(C)n(-c5ccccc5)c4=O)cc3N2)cc1 (stereo unspecified)	?	?	-10.2%	-19.6%	-7.2	-18.0%
CCOC(=O)[C@H]1[C@H]2COc3ccc(Cl)cc3[C@@H]2N2C(=O)CN(Cc3ccc(F)cc3)C(=O)[C@@]12C	?	?	-1.6%	?	-3.1	12.8%
CCN(CC)c1ccc(/C=N/NC(=O)c2ccoc2C)c(O)c1	3.26µM*	13µM*	5.17µM*	?	144.1	?
COc1cc(C(=O)OCC(=O)NCc2ccco2)cc(OC)c1OC	-18.4%	0.6%	2.2%	-14.1%	-66.9*	5.8%
Cc1ccc(Cl)cc1N1CCN(C(c2cccnc2)c2nnnn2C2CCCCC2)CC1 (stereo unspecified)	?	?	-4.7%	-7.4%	-52.6*	12.4%
CNC(=S)N/N=C(\C)c1ccc2c(c1)OCO2	?	20.9%	12.0%	?	?	13.8%
COc1cccc(-c2cnc3c(NC=O)cc(-c4ccc(N5CCN(C)CC5)cc4)cn23)c1	?	16.4µM*	?	/	74.9	?
Cc1c(C(=O)NCCCN2CCCC2=O)cnn1-c1ncc2c(n1)-c1ccccc1CC2	-18.0%	5.1%[9.04 µM]	/	/	/	/
COc1cccc2c1OCC(C(=O)Nc1nccs1)=C2	?	3.1%	2.7%	?	-1.6	0.2%
Cc1c(C(=O)Nc2ccncc2)sc2nc(-c3ccccc3)cn12	10.3µM*	18.4µM*	-5.8%	13µM*	18.6	1.8%
CC(C)CC(=O)Nc1cccc(C(C)O)c1 (stereo unspecified)	/	/	/	5.3%	/	/
CCN(C[C@H]1N[C@@](Cc2ccccc2)(C(=O)OC)[C@H]2C(=O)N(Cc3ccccc3)C(=O)[C@@H]12)S(=O)(=O)c1ccc(-c2ccccc2)cc1	-12.2%	-13.9%	2.8%	0.6%	-5.3	11.5%
